From PubChem BioAssay
Sampled rows, rich in hits. Any-hit rate of the full collection: about 6.7%.
FBA Mtb inh: inhibitors of M. tuberculosis fructose-bisphosphate aldolase; AID 588726; inhibition, % at 1 µM; purified M. tuberculosis FBA, fluorescence read-out; 360,000 tested, 2.3% active; P9WQA3;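 note: 0% = vehicle and 100% = reference inhibitor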
GDH-TPI counter-1: counter-screen for M. tuberculosis FBA inhibitors: GDH-TPI coupled enzymes. GDH-TPI coupled enzyme counterscreen, NADH absorbance. 360,000 tested, 1.2% active. inhibition, % at 4.8 µM; in the data active = inhibition above about 30%;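 note: 0% = DMSO wells and 100% = wells lacking the enzyme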
Anthrax LF prot: anthrax lethal factor protease inhibition. AID 588501. 360,000 tested, 0.12% active. inhibition, % at 10 µM. multiplex microsphere protease cleavage assay, LF; in the data active = inhibition above about 30%; inconclusive = no clear call, values can overlap the other calls; note: plate controls were buffer without enzyme for full effect and enzyme alone for no effect
Autofluor counter: counter-screen for toxin protease inhibitors: compound fluorescence. compound autofluorescence counterscreen, microsphere flow cytometry; stronger effect = higher value. fluorescence intensity (no concentration beside the values). 360,000 tested, 3.1% active. AID 624483; in the data active = fluorescence intensity above about 16000; inconclusive = no clear call, values can overlap the other calls
BoNT F protease: blocks Botulinum neurotoxin F light chain protease. Multiplex microsphere protease cleavage assay, flow cytometry. inhibition, % at 10 µM. 360,000 tested, 0.22% active. AID 588497; in the data active = inhibition above about 35%, passing the limit was not always enough; inconclusive = no clear call, values can overlap the other calls; note: plate controls were buffer without enzyme for full effect and enzyme alone for no effect
BoNT-A LC inh2: inhibitors of Botulinum neurotoxin A light chain protease; multiplex microsphere protease substrate cleavage, flow cytometry; inhibition, % at 10 µM; 360,000 tested, 0.17% active; AID 588499; in the data active = inhibition above about 30%; inconclusive = no clear call, values can overlap the other calls; note: plate controls were buffer without enzyme for full effect and enzyme alone for no effect
Mtb FBA inh conf: confirmation of M. tuberculosis fructose-bisphosphate aldolase inhibitors. shares compounds with FBA Mtb inh. purified M. tuberculosis FBA, fluorescence read-out. inhibition, % at 1 µM. 5,600 tested, 78% active;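 note: 0% = vehicle wells and 100% = reference inhibitor wells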
GDH-TPI counter-2: GDH-TPI inhibition counter-screen for FBA inhibitors. inhibition, % at 1 µM. 5,600 tested, 81% active. AID 652141. shares compounds with FBA Mtb inh. GDH-TPI coupled enzyme counterscreen, fluorescence; in the data active = inhibition above about 10%
* = called active by the depositor. Cut-off read from the data, not from the text of the source, unless noted: active = inhibition above about 27%; inactive = the rest.

Brc1c(CSc2nc3ccccc3s2)nc2ncccn12 was read as FBA Mtb inh 28*, GDH-TPI counter-1 -3, Anthrax LF prot 2, Autofluor counter 2127, BoNT F protease -1, BoNT-A LC inh2 0, Mtb FBA inh conf 108* and GDH-TPI counter-2 82*.
Screening C#CCNC(=O)C1=C[C@H](C(C)(C)C)C[C@H](OCc2ccc(CO)cc2)O1 returned FBA Mtb inh -2, GDH-TPI counter-1 -6, Anthrax LF prot 0, Autofluor counter 4031, BoNT F protease -6 and BoNT-A LC inh2 0.
`CN1C(=S)SC(N(O)C(=O)Nc2cccc3ccccc23)C1(C)C` (stereo unspecified) gave FBA Mtb inh 44*, GDH-TPI counter-1 -5, Anthrax LF prot -3, Autofluor counter 2789, BoNT F protease -6, BoNT-A LC inh2 -1, Mtb FBA inh conf 35* and GDH-TPI counter-2 25*.
Screening COc1ccc2sc(C)cc(=O)c2c1 returned FBA Mtb inh 107*, GDH-TPI counter-1 15, Anthrax LF prot 6, Autofluor counter 3780, BoNT F protease 4, BoNT-A LC inh2 0, Mtb FBA inh conf 88* and GDH-TPI counter-2 52*.
For Cc1ccc(-c2nc(C#N)c(NCc3ccco3)o2)cc1 the results were FBA Mtb inh 92*, GDH-TPI counter-1 11, Anthrax LF prot -3, Autofluor counter 2769, BoNT F protease -8, BoNT-A LC inh2 -1, Mtb FBA inh conf 54* and GDH-TPI counter-2 41*.
For COc1ccc(-c2cc(C(=O)N3CCN(c4ccccc4)CC3)c3ccccc3n2)cc1 the results were FBA Mtb inh 30*, GDH-TPI counter-1 14, Anthrax LF prot -1, Autofluor counter 2649, BoNT F protease -6, BoNT-A LC inh2 0, Mtb FBA inh conf 4 and GDH-TPI counter-2 -8.
`CC(Oc1ccc2c3c(c(=O)oc2c1)CCCC3)C(=O)NCC(O)c1ccccc1` (stereo unspecified) gave FBA Mtb inh 50*, GDH-TPI counter-1 19, Anthrax LF prot -3, Autofluor counter 5659, BoNT F protease 4, BoNT-A LC inh2 2, Mtb FBA inh conf 165* and GDH-TPI counter-2 117*.
Cc1cc(OCC(=O)NCC(O)c2ccccc2)c2c(C)cc(=O)oc2c1 (stereo unspecified) was read as FBA Mtb inh 77*, GDH-TPI counter-1 2, Anthrax LF prot -2, Autofluor counter 4710, BoNT F protease -3, BoNT-A LC inh2 -1, Mtb FBA inh conf 17 and GDH-TPI counter-2 -3.
Cc1cccc(C(=O)O/N=C2/CC3CCC2(C)C3(C)C)c1 (stereo unspecified) was read as FBA Mtb inh 2, GDH-TPI counter-1 -3, Anthrax LF prot 9, Autofluor counter 4506, BoNT F protease -8 and BoNT-A LC inh2 1.
For CCCC(=O)Nc1ccc2c(c1)nc(CN1CCN(C(C)=O)CC1)n2C the results were FBA Mtb inh 2, GDH-TPI counter-1 -2, Anthrax LF prot -12, Autofluor counter 5805, BoNT F protease -3 and BoNT-A LC inh2 0.
`CCOC(=O)c1c(C)[nH]c(C(=O)Cn2nnc(-c3ccccc3)n2)c1C` gave FBA Mtb inh 3, GDH-TPI counter-1 -2, Anthrax LF prot 1, Autofluor counter 3821, BoNT F protease 0 and BoNT-A LC inh2 1.
Screening NS(=O)(=O)c1cccc(NC(=O)CN2CCN(S(=O)(=O)c3ccc4c(c3)OCCO4)CC2)c1 returned FBA Mtb inh -2, GDH-TPI counter-1 -1, Anthrax LF prot -1, Autofluor counter 4351, BoNT F protease -1 and BoNT-A LC inh2 0.
`CCCn1nc(NC(=O)C2CCCO2)c2cc3cccc(C)c3nc21` (stereo unspecified) gave FBA Mtb inh 37*, GDH-TPI counter-1 15, Anthrax LF prot 2, Autofluor counter 4298, BoNT F protease -13, BoNT-A LC inh2 0, Mtb FBA inh conf 179* and GDH-TPI counter-2 149*.
CCOC(=O)N1CCN(C(=O)c2cc(-c3ccc(OCC)cc3)nc3ccccc23)CC1 was read as FBA Mtb inh 77*, GDH-TPI counter-1 26, Anthrax LF prot 0, Autofluor counter 12002, BoNT F protease -5, BoNT-A LC inh2 0, Mtb FBA inh conf 103* and GDH-TPI counter-2 71*.
`COc1cc2c(cc1OC)-c1cc(Nc3ccc(F)cc3)nc(=O)n1CC2` gave FBA Mtb inh 1, GDH-TPI counter-1 16, Anthrax LF prot 7, Autofluor counter 2839, BoNT F protease 14 and BoNT-A LC inh2 1.
For N#Cc1c(N)oc(-c2ccco2)c1-c1ccco1 the results were FBA Mtb inh 33*, GDH-TPI counter-1 12, Anthrax LF prot -5, Autofluor counter 4054, BoNT F protease -15, BoNT-A LC inh2 -1, Mtb FBA inh conf 42* and GDH-TPI counter-2 26*.
For CN1CCN(c2ccc(NC(=O)c3ccc(-c4ccc(Cl)cc4)o3)cc2)CC1 the results were FBA Mtb inh 2, GDH-TPI counter-1 16, Anthrax LF prot -7, Autofluor counter 5881, BoNT F protease -18 and BoNT-A LC inh2 -2.
COc1ccc2nc3oc(C(=O)NCCCOC(C)C)cc3cc2c1 was read as FBA Mtb inh 111*, GDH-TPI counter-1 13, Anthrax LF prot -1, Autofluor counter 4091, BoNT F protease 5, BoNT-A LC inh2 1, Mtb FBA inh conf 7 and GDH-TPI counter-2 2.
For CC(C)C(=O)Nc1ccc(C(=O)NNC(=S)NC(=O)c2ccccc2[N+](=O)[O-])cc1 the results were FBA Mtb inh 0, GDH-TPI counter-1 9, Anthrax LF prot -3, Autofluor counter 4776, BoNT F protease -8 and BoNT-A LC inh2 -1.
Screening CCOCCCn1c(=S)[nH]c2cc(C(=O)NC3CCCCC3C)ccc2c1=O (stereo unspecified) returned FBA Mtb inh 0, GDH-TPI counter-1 7, Anthrax LF prot -1, Autofluor counter 4576, BoNT F protease -2 and BoNT-A LC inh2 -1.
Screening COc1ccc(CNC(=O)c2cc3c(=O)n4ccccc4nc3n(Cc3cccnc3)c2=N)cc1 returned FBA Mtb inh 8, GDH-TPI counter-1 18, Anthrax LF prot 4, Autofluor counter 8731, BoNT F protease 2 and BoNT-A LC inh2 4.
CN(Cc1ccccc1)c1oc(-c2ccco2)nc1C#N was read as FBA Mtb inh 67*, GDH-TPI counter-1 16, Anthrax LF prot -7, Autofluor counter 3201, BoNT F protease 10, BoNT-A LC inh2 0, Mtb FBA inh conf 41* and GDH-TPI counter-2 37*.
`Cc1cc(C)nc(SCC(=O)c2ccc(F)c(C)c2)n1` gave FBA Mtb inh -2, GDH-TPI counter-1 -4, Anthrax LF prot 14, Autofluor counter 4256, BoNT F protease inconclusive and BoNT-A LC inh2 -1.
